Measured values taken from PubChem BioAssay AID624330 (Southern Research Specialized Biocontainment Screening …, 2012).
In all, about 340,000 compounds went through this assay and about 2,100 (0.62%) were called active.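 Rule for the calls: active = first-screen hits whose inhibition reached a set limit at any dose in the follow-up dose series; inconclusive = inhibition above the set first-screen limit but never retested; inactive = the rest.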 These entries were drawn from the full list. Potency and affinity values are given separately.

Target: Rac GTPase-activating protein 1 (Homo sapiens) (UniProt Q9H0H5)
Assay: MgcRacGAP GTPase-activating activity inhibitors, confirmation, biochemical, ADP Hunter fluorescence, primary and confirmatory (AID 624330);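 note: fluorescence reports GDP produced by GAP-driven GTP hydrolysis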
Conditions: MgcRacGAP-stimulated Rac1 GTP hydrolysis, at 30 µM, stronger effect = higher value, GST-tagged Rac1 F28L mutant substrate

Chain of Rac GTPase-activating protein 1 (Homo sapiens) (Q9H0H5 whole entry, looked up): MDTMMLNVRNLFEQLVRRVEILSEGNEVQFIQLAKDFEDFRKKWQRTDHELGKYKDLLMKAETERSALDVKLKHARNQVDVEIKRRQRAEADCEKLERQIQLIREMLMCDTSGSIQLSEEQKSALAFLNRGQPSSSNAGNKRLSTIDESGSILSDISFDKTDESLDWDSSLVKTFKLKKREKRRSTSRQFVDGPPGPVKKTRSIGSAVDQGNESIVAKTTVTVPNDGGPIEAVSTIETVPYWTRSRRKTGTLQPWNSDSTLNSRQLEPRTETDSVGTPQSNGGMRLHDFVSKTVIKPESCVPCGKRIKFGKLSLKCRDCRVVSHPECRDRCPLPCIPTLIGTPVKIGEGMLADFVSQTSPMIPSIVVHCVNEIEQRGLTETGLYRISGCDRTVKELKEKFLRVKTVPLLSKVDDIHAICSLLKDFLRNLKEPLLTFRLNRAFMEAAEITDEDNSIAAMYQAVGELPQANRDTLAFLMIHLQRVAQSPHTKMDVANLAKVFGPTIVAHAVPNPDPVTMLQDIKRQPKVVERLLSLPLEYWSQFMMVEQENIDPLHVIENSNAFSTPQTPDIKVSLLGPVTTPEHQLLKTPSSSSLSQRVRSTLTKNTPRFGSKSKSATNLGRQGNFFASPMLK

inhibition, inactive:
COc1ccccc1OCC(=O)N1CC2(C)CC1CC(C)(C)C2 (stereo not given) 8.14%
O=C(/C=C/c1cccc([N+](=O)[O-])c1)OCC(=O)N1CCN(C(=O)c2ccco2)CC1 4.32%
COc1ccccc1C(=O)OCC(=O)N1CCC(Cc2ccccc2)CC1 6.97%
COc1ccc(/C=N/OCC(=O)N2CC3(C)CC2CC(C)(C)C3)cc1OC (stereo not given) 4.24%
CCOC(=O)/C=C/C(=O)OCC(=O)N1CCN(C(=O)c2ccco2)CC1 8.47%
COc1cccc(OC)c1C(=O)OCC(=O)N1CCC(Cc2ccccc2)CC1 -0.57%
COc1cc(/C=C/C(=O)OCC(=O)N2CCCc3ccccc32)ccc1OC(F)F 1.81%
COc1cc(/C=C/C(=O)OCC(=O)N2CCCc3ccccc32)ccc1OCC#N 6.56%
Cc1ccc(-c2ccc(=O)n(CC(=O)NCCN(CC(C)C)CC(C)C)n2)cc1 8.51%
O=C1C(CO)C(CO)C(CO)C1CO (stereo not given) -2.59%
CNCCCc1[nH]nc(N)c1C#N 9.11%
CCN(CC(=O)Nc1c(F)cccc1F)C(=O)c1cn2ccccc2n1 2.69%
Cc1ccn2cc(CCNC(=O)c3ccc(Br)o3)nc2c1 13.4%
O=S(=O)(CCc1nc2ccccc2s1)c1ccc2ccccc2c1 18.8%
CCN(CC)S(=O)(=O)c1ccc(NN)nc1 -5.75%
COc1cc(/C=C/C(=O)OCC(=O)N2CCCC2)cc(OC)c1OC 4.39%
COc1ccc(/C=C/C(=O)OCC(=O)N2CCN(S(=O)(=O)c3ccc(C)cc3C)CC2)cc1OC -0.78%
COc1ccc(/C=C/C(=O)OCC(=O)N2CCCCCC2)cc1OC 0.54%
COc1cc(/C=C/C(=O)OCC(=O)N2CCN(S(=O)(=O)c3ccc(C)cc3C)CC2)ccc1OC(F)F 5.89%
COc1cc(C(=O)O)nc(OC)n1 0.97%
CCOC(=O)c1nn(-c2ccc(Cl)cc2)c(=O)c(C#N)c1C 5.44%
O=C(O)CNC(=O)c1ccc(Oc2c(F)c(F)c(Oc3ccc(C(=O)NCC(=O)O)cc3)c(F)c2F)cc1 -1.5%
N#CCSc1nnc2sc3ccccc3n12 5.4%
O=S(=O)(O)c1nnc2sc3ccccc3n12 7.48%
O=S(=O)(Cc1ccccc1)N1CCN(Cc2ccc3c(c2)OCO3)CC1 4.33%
Cc1cccc(NC(=O)C2C3C=CC(C4CC34)C2C(=O)O)c1 (stereo not given) 10%
Cc1nc2ncnn2c(C)c1Cc1cccc(C(F)(F)F)c1 5.74%
CCCCNC(=O)N1c2ccccc2CC1C (stereo not given) 1.84%
CC1Cc2ccccc2N1C(=O)CNc1ccccc1N1CCCCC1 (stereo not given) -0.46%
Cc1cc(N2C(=O)C(O)=C(C(=O)c3cc4ccccc4o3)C2c2ccc(Cl)cc2)no1 (stereo not given) -5.51%
O=[N+]([O-])c1ccccc1NS(=O)(=O)c1ccccc1 0.32%
O=c1cc[nH]c2c1ccc1c(=O)cc[nH]c12 10.4%
Cc1ccc2[nH]ccc(=O)c2c1 10.1%
CC1CCC2(CC1)NC(=O)N(CC(=O)N1CC(C)CC(C)C1)C2=O (stereo not given) 3.96%
CCc1ccc2c(c1)C(c1ccc([N+](=O)[O-])cc1)=NNC(c1ccc(C)cc1)=N2 11%
Cc1ccc(/C=N/Nc2ccc(F)cc2)s1 8.64%
CSc1ccc(/C=N/Nc2ccc(Cl)c(C(=O)O)c2)cc1 5.85%
O=C(O)c1cc(N/N=C/c2ccncc2)ccc1Cl -1.57%
Cc1ccc(/C=N/Nc2cccc(C(=O)O)c2)s1 27.8%
CC1=NN(c2ccc(Cl)c(C(=O)O)c2)C(=O)C1 14.9%
O=C1NN(c2ccc(F)cc2)C(=O)/C1=C\C=C\c1ccco1 8.7%
CCOC(=O)c1ccc(N2N=C(C)/C(=C/C=C/c3ccco3)C2=O)cc1 3.99%
CC1=NN(c2ccc(C(=O)OC(C)C)cc2)C(=O)/C1=C\C=C\c1ccco1 3.71%
O=C(C1=C(O)C(=O)N(CCN2CCOCC2)C1c1cccc(Br)c1)c1cc2ccccc2o1 (stereo not given) 4.64%
C=CCC[C@@H](Cc1ccc(F)cc1)C(=O)OC[C@@H](Cc1c[nH]c2ccccc12)NC(=O)[C@@H](CC=C)CC(=O)N[C@H](CO)Cc1ccccc1 11.1%
CCN(CC)C1CCN(C(=O)c2cc(COc3cccc4cccnc34)on2)C1 (stereo not given) -5.07%
COC(=O)C(NC(C)=O)(Nc1ccc(C)cn1)C(F)(F)F (stereo not given) -9.84%
O=[N+]([O-])c1ccccc1CN1CCN(Cc2ccccn2)CC1 28.6%
COc1cc(CN2CCC(C(=O)NC(C)(C)C)CC2)ccc1OCc1ccccc1 29.2%
CCOC(=O)c1cc(CC)sc1NC(=O)Cc1ccsc1 14.6%
C#Cc1ccc(CN2CCN(CCc3ccccc3)C(CCO)C2)cc1 (stereo not given) 5.19%
Cc1c(C)c2ccc(OCC(=O)NC3CCN(Cc4ccccc4)CC3)cc2oc1=O 4.93%
C[C@@H]1CCCCO[C@H](CN(C)C(=O)Nc2ccc(F)cc2)[C@@H](C)CN([C@H](C)CO)C(=O)c2cc(NC(=O)c3ccccc3)ccc2O1 5.34%
O=C(O)c1ccccc1N=Nc1ccc(O)cc1 13.8%
Nc1ccc(N=Nc2ccccc2)c(N)n1 8.49%
Oc1ccc(N=Nc2ccc3ccccc3c2)cc1 18.5%
Nc1ccc(N=Nc2ccccc2Cl)c(N)n1 10.4%
O=C(Nc1cccc(-c2ccccc2)c1)N1CCN(C(=O)Nc2cccc(-c3ccccc3)c2)CC1 14.5%
Cc1cc(NC(=O)c2ccc(C)o2)no1 2.09%
CCOC(=O)N1CCC(N2Cc3cccc(C(=O)Nc4ccc(N(CC)CC)cc4C)c3C2=O)CC1 -10.8%
